# An excerpt weighted towards active compounds, which were near 2.4% of everything screened.
# Cruzain Triton: blocks cruzain activity in presence of Triton detergent | AID 1478 | Potency, µM, for the others: max response, negative = inhibition, actives largely listed as inhibitors | purified cruzain, Z-FR-AMC fluorescence, 0.01% Triton | P25779 | 200,000 compounds, 0.43% hits;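 further: plate controls were neutral wells for no effect and buffer without enzyme for full effect; nearly all actives have a fitted effect of over 40% in size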
# Target sequence (P25779 123-467 limits assumed): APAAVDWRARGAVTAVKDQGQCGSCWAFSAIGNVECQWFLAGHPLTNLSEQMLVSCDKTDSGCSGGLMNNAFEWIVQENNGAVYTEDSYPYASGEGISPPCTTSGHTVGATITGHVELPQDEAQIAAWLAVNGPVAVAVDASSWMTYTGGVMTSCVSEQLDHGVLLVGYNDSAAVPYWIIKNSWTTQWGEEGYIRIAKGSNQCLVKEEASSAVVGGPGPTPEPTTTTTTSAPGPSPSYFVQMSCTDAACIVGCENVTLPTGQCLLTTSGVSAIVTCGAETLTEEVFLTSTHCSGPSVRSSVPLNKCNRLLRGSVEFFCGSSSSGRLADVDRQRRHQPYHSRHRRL
#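 Z-FR-AMC hydrolysis (2 uM substrate) by cruzain (1.5 nM) monitored kinetically at ex 360/em 450 nm after 15 min room-temperature compound exposure; 0.01% Triton X-100, pH 5.5, 5 mM DTT.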
# Cruzain inh noDet: cruzain (T. cruzi) inhibition without detergent; P25779; purified cruzain, Z-FR-AMC fluorescence, no detergent; Potency, µM, inactives show max response, negative = inhibition, actives largely listed as inhibitors; 200,000 compounds, 2.3% hits; AID 1476;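 further: plate controls were enzyme without inhibitor for no effect and buffer without enzyme for full effect; nearly all actives have a fitted effect of over 40% in size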
#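 Purified cruzain at 1.5 nM, pre-incubated 15 min with compound at room temperature in 100 mM sodium acetate pH 5.5, 5 mM DTT, 0.00005% Triton X-100. Reaction started with 2 uM Z-FR-AMC; AMC fluorescence increase over 60 s gives rate.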
# Starred values were filed as active, the others as inactive; ? = inconclusive; . = no result given; ! = a repeat was not active. The call rests on the fitted dose curve; in most records, active means well fitted curve in the direction sought with a large enough effect; inconclusive means small, poorly fitted or top-dose-only effect, or another doubt; inactive means no such curve, though single readings can be large; an effect the other way counts as inactive or inconclusive. Potency means the concentration at half of the fitted maximal effect.
SMILES,Cruzain Triton,Cruzain inh noDet
O=[N+]([O-])c1ccc(Nc2nc(N/N=C/c3cccc(F)c3)nc(N3CCCC3)n2)cc1,-2.9%,15.8µM*
CCOC(=O)c1sc(NC(=O)C(CC)OC(=O)C(CC(C)C)NC(=O)c2ccccc2)nc1C (configuration not stated),10µM*,-6.9%
CCN1c2ccccc2-c2nc(SCC(=O)NCc3ccc(C)cc3)ncc2S1(=O)=O,3.7%,-3.7%
CCOc1ccc(C(=O)Nc2cccc(-c3cc4ccccc4oc3=O)c2)cc1[N+](=O)[O-],1.5%,?
O=C(CSc1nnc(COc2ccc3c(c2)CCCC3)o1)Nc1ccc(F)cc1,2.2%,25.1µM*
CC(=O)Nc1ccc(NC(=O)c2ccc3c(c2)CCN3S(=O)(=O)c2ccc(C)cc2)cc1,0.4%,11.7%
CNc1oc(/C=C/c2ccccc2)nc1C#N,25.1µM*,?
CCC(=O)Nc1nnc(SCC(=O)c2ccc3c(c2)Cc2ccccc2-3)s1,4.8%,20µM*
O=C1c2ccccc2C(O)N1c1ccc(Cl)cc1 (configuration not stated),-2.2%,-27.1%
Cc1oc(-c2ccc(C(=O)Nc3ccccc3F)cc2)nc1COc1ccccc1,-2.8%,9.4%
O=C(NCCc1nc2ccccc2[nH]1)Nc1ccccc1,3.0%,-2.6%
O=C(N/N=C/C=C\c1ccccc1[N+](=O)[O-])c1cccs1,-8.5%,-9.9%
O=C1N/C(=N\N=C\c2cccs2)SC1Cc1cccc(Cl)c1 (configuration not stated),-3.4%,?
CCOC(=O)CNC(=O)c1ccc2c(c1)OCCO2,8.3%,-4.4%
Oc1oc(-c2ccccc2)nc1C=Nc1cccc2ccccc12,-5.4%,?
CCOc1ccc(NC(=O)Cn2ccn(-c3ccc(F)c(F)c3)c(=O)c2=O)cc1,-17.0%,?
COc1ccccc1NC(=O)CN1C(=O)C(c2ccc(F)cc2)=NC12CCCCC2,-6.0%,-2.5%
COC(=O)C1(C(=O)OC)CC2=C[C@H](CC2=O)Cc2ccccc2[C@@H]1C[N+](=O)[O-],-1.0%,-8.9%
N#CCOc1nc(N2CCOCC2)nc(N2CCOCC2)n1,-0.9%,5.5%
CCC1=C2CC[C@H]3C(=O)N(CC)C(=O)[C@H]3[C@H]2[C@@]2(C)C(=NCCc3c[nH]c4ccccc34)OC(=O)N2C1=O,0.5%,14.1%
COCCNC(=O)c1ccc2c(c1)N(Cc1cccc(Cl)c1)C(=O)c1ccccc1S2=O (configuration not stated),-2.2%,12.2%
C/C(=N\NC(N)=S)c1ccc(Cl)s1,0.562µM*,0.251µM*
CCOc1ccc(C(=O)Nc2ccc3oc(-c4ccc(C)cc4C)nc3c2)cc1Br,-2.2%,-8.8%
CCOC(=O)C1C(C)=C(Nc2ccc(OC)cc2)C(=O)N1c1ccc(OC)cc1 (configuration not stated),-1.5%,12.6µM*
CCn1c2ccccc2c2nnc(NCCCO)nc21,4.3%,9.3%
SMILES,Cruzain Triton,Cruzain inh noDet
COc1ccc(C(=O)Nc2ccc3c(c2)Cc2ccccc2-3)cc1,5.6%,10µM*
COc1ccc(C(=O)NCC(=O)N=Nc2c(O)n(Cc3ccccc3)c3ccccc23)cc1OC,-6.1%,13.4%
Cc1ccc(NC(=O)NCCc2c(C)nn(C)c2C)cc1Cl,-0.6%,-1.4%
Cn1cccc1C(=O)N1CCC2(CC1)CN(C(=O)Nc1cccc(F)c1)C2,3.0%,-0.6%
Cn1c(-n2cccc2)c(-c2c(-c3ccccc3)[nH]c3c2c(=O)[nH]c(=O)n3C)c(=O)[nH]c1=O,0.9%,21.4%
O=C(Nc1ccc(Br)cc1)c1ccc(F)c(S(=O)(=O)N2CCCc3ccccc32)c1,0.4%,?
CCCCc1oc2ccccc2c1C(=O)c1cc(I)c(OCCN(CC)CC)c(I)c1,12.6µM*!,.
Cc1nn(-c2ccccc2)c(N2CCCC2)c1/C=N/n1cnc2scc(-c3ccccc3)c2c1=O,-0.8%,-2.9%
CCC1CCCCN1c1ccc([N+](=O)[O-])cc1/C=N/NC(=O)Cn1c2ccccc2c(=O)c2ccccc21 (configuration not stated),-1.0%,6.31µM*
O=C(Cc1cccc2ccccc12)Nc1nnc(-c2cccc([N+](=O)[O-])c2)s1,0.2%,25.1µM*
CC1Cc2ccccc2N1C(=O)CSc1nnc(NC(=O)Cc2cccs2)s1 (configuration not stated),15.8µM*,25.1µM*
O=C(CSc1ncc(S(=O)(=O)c2ccc(Cl)cc2)c(=O)[nH]1)Nc1cccc(C(F)(F)F)c1,?,20.6%
COc1cc([C@H]2c3[nH]c4ccccc4c3C[C@H]3C(=O)N4[C@@H](c5cc(OC)c(OC)c(OC)c5)c5[nH]c6ccccc6c5C[C@H]4C(=O)N23)cc(OC)c1OC,1.9%,4.7%
O=C(Nc1ccc2nc(-c3ccco3)c(-c3ccco3)nc2c1)NC1CC1,8.91µM*,2.51µM*
Cc1ccc(C(=O)Oc2oc(-c3ccccc3)nc2C=Nc2ccc(N(C)C)cc2)cc1,28.2µM*,25.1µM*
COc1ccccc1-n1ncc2c(=O)[nH]c(SCC(=O)Nc3ccc(Cl)cc3)nc21,-0.5%,-2.3%
CC(C)c1ccc(NC(=O)CSc2ncnc3c2sc2ccccc23)cc1,0.9%,6.4%
Cc1ccc(-n2nc3ccc(NC(=O)/C=C/c4ccco4)cc3n2)cc1,-7.2%,15.8µM*
OB(O)c1ccc(Br)cc1,0.1%,-1.3%
CCn1c(N2CCN(S(=O)(=O)c3ccccc3C(F)(F)F)CC2)nc2ccccc21,1.3%,11.1%
Cc1ccc(Cl)cc1N,4.6%,-2.7%
C=CCN(c1ccccc1OC)S(=O)(=O)c1cccc(C(=O)OCC(=O)c2c[nH]c3ccccc23)c1,-2.8%,-26.9%
O=C(Cn1c(SCc2cccc(F)c2)nc2ccncc21)Nc1ccc(Cl)cc1F,-19.8%,7.2%
Cc1cccc(C(=O)Nc2ccc(-c3nc4cc(C(C)C)ccc4o3)cc2)c1,-1.9%,-12.6%
COc1ccc(-c2cc(C)no2)cc1S(=O)(=O)N1CCN(c2ccc(C(C)=O)cc2)CC1,3.2%,-7.5%
SMILES,Cruzain Triton,Cruzain inh noDet
COc1ccccc1NC(=O)CSc1nc(-c2ccc(C(C)(C)C)cc2)c(C#N)c(=O)[nH]1,25.1µM*,?
CCC(Oc1ccccc1)C(=O)Nc1ccc(S(=O)(=O)Nc2cnc3ccccc3n2)cc1 (configuration not stated),-26.5%,?
COc1cccc(-c2ccc3ncnc(NCCNC(C)=O)c3c2)c1,-6.4%,3.0%
CC(C)CC(C(=O)OCC(=O)Nc1cccc(Cl)c1)N1C(=O)C2CC=CCC2C1=O (configuration not stated),14.1µM*,-19.2%
O=C(NCCC1=CCCCC1)c1ccc2c(c1)N(Cc1ccc(F)cc1)C(=O)c1ccccc1S2(=O)=O,-0.6%,?
CCCCNC(=O)c1cnn2c(C)c(Cc3c(C)cc(C)cc3C)c(C)nc12,4.2%,-0.8%
COC(=O)c1ccccc1NC(=O)c1ccc(COc2cccc3ccccc23)o1,-1.4%,15.8µM*
O=C(NCc1ccco1)c1ccc2c(c1)N(Cc1cccc(Cl)c1)C(=O)c1ccccc1S2(=O)=O,-3.6%,?
CCc1ccc(OCC(=O)N/N=C/c2cc([N+](=O)[O-])ccc2N2CCCCCC2)cc1,-3.7%,?
Cc1ccc(C)c(CSc2nc3ccncc3n2CC(=O)Nc2ccc(N(C)C)cc2)c1,-8.9%,-29.8%
Cc1ccc(NC(=O)Nc2nnc(N(C)Cc3ccccc3)s2)cc1,-8.5%,1.7%
CC(C)Nc1ccc(Nc2ccccc2)cc1,-2.9%,31.6µM*
CN(C)c1ccc(N=O)cc1,25.1µM*,31.6µM*

# Screening results (PubChem)
